# Results as given in PubChem BioAssay (Tox21).
# “And” between values parts separate entries of the source, which are not always exact repeats. Identical values can stand only once. Results filed as inconclusive are left out. A call without a number means that no potency is given here. Where a structure was tested more than once in an assay, its records may differ in their call. The source made the active and inactive calls. Unless noted, calls come from the whole dose curve; as a rule, active = well fitted curve in the direction sought with a large enough effect in the repeat runs; inconclusive = weak or mixed curves; inactive = no such curve, though single readings can be large; an effect the other way counts as inactive or inconclusive.
# Experiments:
# [1] = A CellTox Green Cytotoxicity Assay to monitor cytotoxicity in HepG2 cells - 8 hour (AID 1224890); note: nearly all actives have a fitted effect of over 45% in size; note: potency is the fitted concentration of half-maximal effect
# Method in brief: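 Continuous culture of HepG2 cells with a membrane-impermeant DNA dye; rising fluorescence marks dead cells. Compound exposure lasted up to 40 h at 37 C, with reads every 8 h from 0 h.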
# [2] = qHTS assay to identify small molecule antagonists of the estrogen receptor alpha (ER-alpha) signaling pathway using the BG1 cell line in the presence of 0.1 nM 17-beta-estradiol - cell viability counter screen (AID 1259241); note: nearly all actives have a fitted effect of over 40% in size
# Method in brief: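 Following 5 days in phenol red-free medium with charcoal-stripped serum, VM7Luc4E2 cells received test compounds alongside 0.1 nM 17beta-estradiol (final) at 37C for 22 hr. Live cells were then quantified via protease-substrate fluorescence.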
# [3] = qHTS assay to identify small molecule antagonists of the androgen receptor (AR) signaling pathway using the MDA cell line in the presence of 0.5 nM R1881 - cell viability counter screen (AID 1259242); note: nearly all actives have a fitted effect of over 45% in size
# Method in brief: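 Fluorescence from CellTiter-Fluor, which reports protease activity of live cells, was read 30 min after reagent addition to MDA-kb2 cells that had been incubated 16 hr with compound and 0.5 nM R1881.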
# [4] = biological target: Estrogen receptor (Homo sapiens) (UniProt P03372); test: qHTS assay to identify small molecule antagonists of the estrogen receptor alpha (ER-alpha) signaling pathway using the BG1 cell line in the presence of 0.1 nM 17-beta-estradiol (AID 1259244); note: nearly all actives have a fitted effect of over 50% in size; note: potency is the fitted concentration of half-maximal effect
# Method in brief: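 Quantitative high-throughput screen in VM7Luc4E2 cells: compound plus 0.1 nM E2 (final), 22 h, 37C, 5% CO2; ONE-Glo added, 30 min room temperature, luminescence measured.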
# [5] = qHTS assay to identify small molecule HDAC inhibitors (AID 1259364); note: nearly all actives have a fitted effect of over 45% in size; note: potency is the fitted concentration of half-maximal effect
# Method in brief: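 Endogenous HDAC class I/II activity was measured in wild-type HCT-116 cells by HDAC-Glo luminescence after 2 h compound treatment.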
# [6] = qHTS assay to identify small molecule HDAC inhibitors - cell viability counter screen (AID 1259365); note: series mostly up to about 92 µM; nearly all actives have a fitted effect of over 50% in size
# Method in brief: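 HCT-116 wild-type, overnight attachment; 2hr drug exposure, 37C; CellTiter-Glo luminescent ATP readout after 30min RT.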
# [7] = qHTS assay to identify small molecule agonists of the sonic hedgehog signaling (Shh) pathway - cell viability counter screen (AID 1259366); note: nearly all actives have a fitted effect of over 50% in size; note: potency is the fitted concentration of half-maximal effect
# Method in brief: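 Compounds in DMSO were pin-transferred onto 3T3 Gli1-Luc cells that had settled 4hr; plates then stood 24hr at 37C and 5% CO2. One hour before the end, CellTiter-Fluor was added and fluorescence recorded.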
# [8] = qHTS assay to identify small molecule agonists of the sonic hedgehog signaling (Shh) pathway (AID 1259368; calls by dose curve;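 note: NIH/3T3-derived 3T3Gli1-Luc cells carrying a stable Gli1-driven firefly luciferase reporter; series mostly up to about 92 µM; nearly all actives have a fitted effect of over 15% in size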)
# Method in brief: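 Luminescent signal was taken as a measure of Gli1-controlled luciferase expression in stably transfected NIH/3T3-derived cells that had been treated for 24 hr with compounds delivered in DMSO.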
# [9] = qHTS assay to identify small molecule antagonists of the sonic hedgehog signaling (Shh) pathway (AID 1259369; calls by dose curve; note: nearly all actives have a fitted effect of over 45% in size; note: potency is the fitted concentration of half-maximal effect)
# Method in brief: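 Screening used 3T3Gli1-Luc cells at 2,000 per well, compounds delivered in DMSO, and conditioned medium as agonist stimulus; plates incubated 24hr at 37 C and 5% CO2 before a 30min luciferase step.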
# [10] = biological target: Estrogen receptor beta (Homo sapiens) (UniProt Q92731); test: qHTS assay to identify small molecule agonists of the estrogen receptor beta (ER-beta) signaling pathway (AID 1259377; active = well fitted activation curve with a large enough effect in the signal ratio in the repeat runs, not every such curve was filed as active; the % refers to the signal ratio)
# Method in brief: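 qHTS in ER-beta-UAS-bla HEK293T cells: 6 hr settling, then 16 hr compound at 37C, then LiveBLAzer substrate 2 h at RT before fluorescence reading.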
# [11] = biological target: Estrogen receptor beta (Homo sapiens) (UniProt Q92731); test: qHTS assay to identify small molecule antagonists of the estrogen receptor beta (ER-beta) signaling pathway (AID 1259378; active = well fitted inhibition curve with a large enough effect in the signal ratio in the repeat runs, not every such curve was filed as active; the % refers to the signal ratio; note: potency is the fitted concentration of half-maximal effect)
# Method in brief: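 Antagonist mode: compounds added to beta-lactamase reporter HEK293T ER-beta-UAS cells stimulated with E2 (1nM final), 16 hr at 37C. LiveBLAzer B/G FRET substrate, 2 hours room temperature, fluorescence read-out.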
# [12] = qHTS assay to identify small molecule agonists of the androgen receptor (AR) signaling pathway in the presence of an antagonist - cell viability counter screen (AID 1259379); note: nearly all actives have a fitted effect of over 25% in size; note: potency is the fitted concentration of half-maximal effect
# Method in brief: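 In MDA-kb2 cells (human breast carcinoma, MMTV-luciferase), compounds at 15 concentrations plus 3.0uM nilutamide; 16 hr, 37C, 0% CO2; CellTiter-Fluor fluorescence read for viability.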
# [13] = qHTS assay to identify small molecule agonists of the estrogen receptor beta (ER-beta) signaling pathway - cell viability counter screen (AID 1259380); note: nearly all actives have a fitted effect of over 30% in size; note: potency is the fitted concentration of half-maximal effect
# Method in brief: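 Viability of ER-beta-UAS-bla HEK293T cells was determined by CellTiter-Glo luminescence following 16 hr treatment with test compounds at 37C.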
# [14] = qHTS assay to identify small molecule antagonists of the estrogen receptor beta (ER-beta) signaling pathway - cell viability counter screen (AID 1259382); note: nearly all actives have a fitted effect of over 55% in size; note: potency is the fitted concentration of half-maximal effect
# Method in brief: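 Tox21 10K library tested in qHTS format on ER-beta-bla HEK293T cells stimulated with 1nM E2; 16 hr treatment at 37C. Same-well CellTiter-Glo luminescence served as the cell viability measure.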
# [15] = biological target: Estrogen receptor (Homo sapiens) (UniProt P03372); test: qHTS assay to identify small molecule agonists of the estrogen receptor alpha (ER-alpha) signaling pathway in the presence of an antagonist (AID 1259383; calls by dose curve; note: nearly all actives have a fitted effect of over 15% in size; note: potency is the fitted concentration of half-maximal effect; for activation: top concentration of the series differs between compounds)
# Method in brief: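 In VM7Luc4E2 cells, 4,000 per well, compounds at 15 concentrations were co-incubated 22hr at 37C with 10.0nM final ICI-182,780. Luminescence from the stably transfected 4×ERE-luciferase reporter was recorded 30min after ONE-Glo addition.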
# [16] = qHTS assay to identify small molecule agonists or antagonists of the thyroid stimulating hormone receptor (TSHR) signaling pathway - wild type cell line counter screen (AID 1259384; calls by dose curve)
# Method in brief: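 Counter screen in untransfected Hek293: compounds (15-point titration, triplicate) plus phosphodiesterase inhibitor Ro20-1724 added after 18 h plating; 30 min RT. Intracellular cAMP via competitive d2/cryptate immunoassay, 1 h incubation.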
# [17] = biological target: Androgen receptor (Homo sapiens) (UniProt P10275); test: qHTS assay to identify small molecule antagonists of the androgen receptor (AR) signaling pathway using the MDA cell line in the presence of 0.5 nM R1881 (AID 1259243); note: nearly all actives have a fitted effect of over 50% in size; note: potency is the fitted concentration of half-maximal effect
# Method in brief: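 Inhibition of R1881 (0.5 nM final) induced reporter signal was measured in human MDA-kb2 cells; note the MMTV promoter also responds to GR. Exposure lasted 16 hr at 37C.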
# [18] = qHTS assay to identify small molecule antagonists of the sonic hedgehog signaling (Shh) pathway - cell viability counter screen (AID 1259367); note: nearly all actives have a fitted effect of over 55% in size; note: potency is the fitted concentration of half-maximal effect
# Method in brief: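 Cells: 3T3 Gli1-Luc, 2,000/well, 4 hr pre-incubation. Compounds in DMSO, then conditioned medium. Incubation 24 hr, 37C, 5% CO2. CellTiter-Fluor at 23 hr, 1 hr, fluorescence.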
# [19] = biological target: Androgen receptor (Homo sapiens) (UniProt P10275); test: qHTS assay to identify small molecule agonists of the androgen receptor (AR) signaling pathway in the presence of an antagonist (AID 1259381; calls by dose curve; note: nearly all actives have a fitted effect of over 15% in size)
# Method in brief: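 Here, 15-concentration compound series were pin-transferred onto MDA-kb2 MMTV-luciferase cells already dosed with nilutamide (3.0uM final). After 16hr at 37C, ONE-Glo was added and luminescence read 30min later at room temperature.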
# Chain of Androgen receptor (Homo sapiens) (P10275 whole entry, looked up): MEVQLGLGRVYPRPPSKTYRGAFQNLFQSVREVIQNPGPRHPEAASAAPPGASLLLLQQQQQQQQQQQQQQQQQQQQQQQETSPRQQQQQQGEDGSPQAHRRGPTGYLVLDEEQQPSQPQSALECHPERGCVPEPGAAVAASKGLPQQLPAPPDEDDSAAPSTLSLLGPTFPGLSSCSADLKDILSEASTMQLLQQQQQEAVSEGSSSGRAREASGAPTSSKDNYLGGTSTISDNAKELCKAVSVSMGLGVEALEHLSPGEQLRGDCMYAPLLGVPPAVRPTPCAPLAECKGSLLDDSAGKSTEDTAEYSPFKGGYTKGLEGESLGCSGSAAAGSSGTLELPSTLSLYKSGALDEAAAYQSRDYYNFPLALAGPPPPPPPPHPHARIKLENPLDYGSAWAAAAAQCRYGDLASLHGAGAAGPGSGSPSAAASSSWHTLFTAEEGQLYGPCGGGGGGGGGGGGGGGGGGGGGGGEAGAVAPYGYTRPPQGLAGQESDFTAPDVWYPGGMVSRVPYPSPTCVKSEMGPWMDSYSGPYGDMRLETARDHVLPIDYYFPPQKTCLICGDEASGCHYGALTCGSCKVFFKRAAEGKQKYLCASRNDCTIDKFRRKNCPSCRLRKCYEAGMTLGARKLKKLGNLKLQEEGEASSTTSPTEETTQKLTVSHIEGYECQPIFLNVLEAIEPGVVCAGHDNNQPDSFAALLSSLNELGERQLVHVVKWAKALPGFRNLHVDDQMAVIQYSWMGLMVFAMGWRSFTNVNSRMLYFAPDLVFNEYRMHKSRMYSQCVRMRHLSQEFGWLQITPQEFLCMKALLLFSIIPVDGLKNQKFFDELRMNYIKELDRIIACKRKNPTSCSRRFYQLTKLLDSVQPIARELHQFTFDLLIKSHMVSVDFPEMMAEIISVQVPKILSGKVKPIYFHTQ
# Chain of Estrogen receptor beta (Homo sapiens) (Q92731 whole entry, looked up): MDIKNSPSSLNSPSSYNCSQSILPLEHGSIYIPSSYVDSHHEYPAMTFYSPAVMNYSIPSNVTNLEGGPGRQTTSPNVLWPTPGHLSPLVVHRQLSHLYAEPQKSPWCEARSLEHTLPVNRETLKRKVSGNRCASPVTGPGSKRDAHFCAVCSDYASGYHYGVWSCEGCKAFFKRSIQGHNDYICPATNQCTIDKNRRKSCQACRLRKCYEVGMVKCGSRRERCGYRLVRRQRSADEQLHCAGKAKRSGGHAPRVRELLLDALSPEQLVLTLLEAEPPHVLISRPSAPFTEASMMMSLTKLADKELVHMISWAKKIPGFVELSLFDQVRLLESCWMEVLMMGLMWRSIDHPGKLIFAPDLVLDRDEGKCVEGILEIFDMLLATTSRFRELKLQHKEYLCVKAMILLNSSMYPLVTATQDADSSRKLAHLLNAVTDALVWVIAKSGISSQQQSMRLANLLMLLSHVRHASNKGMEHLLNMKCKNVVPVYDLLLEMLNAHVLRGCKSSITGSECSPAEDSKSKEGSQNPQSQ
# Chain of Estrogen receptor (Homo sapiens) (P03372 whole entry, looked up): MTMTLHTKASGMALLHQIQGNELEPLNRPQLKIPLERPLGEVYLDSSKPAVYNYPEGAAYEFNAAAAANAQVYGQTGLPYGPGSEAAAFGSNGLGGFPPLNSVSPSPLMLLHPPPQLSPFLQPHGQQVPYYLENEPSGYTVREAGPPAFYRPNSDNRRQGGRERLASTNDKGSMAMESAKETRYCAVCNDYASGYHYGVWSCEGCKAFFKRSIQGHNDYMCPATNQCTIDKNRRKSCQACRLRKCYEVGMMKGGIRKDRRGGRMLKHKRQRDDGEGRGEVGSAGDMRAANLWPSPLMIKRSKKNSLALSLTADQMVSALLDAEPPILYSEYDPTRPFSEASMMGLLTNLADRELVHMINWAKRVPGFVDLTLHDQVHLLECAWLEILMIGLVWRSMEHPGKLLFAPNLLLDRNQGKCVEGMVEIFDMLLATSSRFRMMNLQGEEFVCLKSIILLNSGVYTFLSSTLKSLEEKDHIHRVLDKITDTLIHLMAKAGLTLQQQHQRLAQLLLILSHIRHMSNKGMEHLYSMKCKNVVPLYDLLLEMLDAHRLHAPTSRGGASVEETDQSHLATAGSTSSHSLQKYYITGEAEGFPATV
SMILES,Potency [1],Potency [2],Potency [3],Potency [4],Potency [5],outcome [6],Potency [7],Potency [8],Potency [9],Potency [10],Potency [11],Potency [12],Potency [13],Potency [14],Potency [15],outcome [16],Potency [17],Potency [18],Potency [19]
Nn1cnnc1,inactive,inactive,inactive,inactive,inactive,inactive,inactive,inactive,inactive,inactive,inactive,inactive,inactive,inactive,inactive,inactive,,,
CCCCNC(=O)n1c(NC(=O)OC)nc2ccccc21,inactive,inactive,inactive,inactive,21.6 µM (active) and 19.3 µM (active),inactive,inactive,inactive,30.5 µM (active) and inactive,,inactive,inactive,inactive,inactive,inactive,inactive,inactive,60.8 µM (active) and inactive,inactive
Brc1ccc(Oc2cc(Br)c(Br)cc2Br)c(Br)c1,inactive,inactive,inactive,inactive,,inactive,inactive,inactive,inactive,inactive,inactive,inactive,30.6 µM (active),inactive,inactive,,,inactive,
NC(=S)Nc1ccccc1,55.9 µM (active) and inactive,inactive,inactive,27.8 µM (active) and inactive,inactive,inactive,inactive,inactive,inactive,inactive,inactive,24.7 µM (active) and inactive,44 µM (active) and inactive,27.8 µM (active) and inactive,inactive,inactive,,,
c1nc[nH]n1,inactive,inactive,inactive,inactive,inactive,inactive,inactive,inactive,inactive,inactive,inactive,,inactive,inactive,inactive,inactive,,,
CCc1cccc(CC)c1N(COC)C(=O)CCl,inactive,inactive,inactive,47 µM (active),,inactive,27.3 µM (active),inactive,26.4 µM (active),,30.6 µM (active),inactive,,inactive,inactive,inactive,23.5 µM (active) and 27.3 µM (active),59.1 µM (active),inactive
CCOCN(C(=O)CCl)c1c(C)cccc1CC,inactive,inactive,inactive,45.9 µM (active) and 48.6 µM (active),,inactive,57.7 µM (active) and 30.6 µM (active),inactive,18.3 µM (active) and 19.3 µM (active),,21.7 µM (active),,48.6 µM (active),,inactive,inactive,,54.5 µM (active),
CCCCC(CC)COC(=O)c1ccc(C(=O)OCC(CC)CCCC)c(C(=O)OCC(CC)CCCC)c1 (centres undefined),inactive,inactive,inactive,,,inactive,inactive,inactive,inactive,,,inactive,inactive,inactive,,inactive,inactive,,inactive
COc1ccc(C=O)cc1,inactive,inactive,inactive,inactive,,inactive,inactive,inactive,inactive,,,,inactive,inactive,inactive,inactive,,inactive,
Cc1cccc(N)c1N,inactive,inactive,inactive,,inactive,inactive,inactive,,29.6 µM (active) and inactive,inactive,inactive,inactive,inactive,inactive,,inactive,,,
CC(C)=CC1C(C(=O)OCc2coc(Cc3ccccc3)c2)C1(C)C (centres undefined),inactive,inactive,inactive,inactive,,inactive,inactive,inactive,24.4 µM (active) and 30.6 µM (active),,,,,inactive,inactive,inactive,,,
CCC(CC)Nc1c([N+](=O)[O-])cc(C)c(C)c1[N+](=O)[O-],inactive,inactive,inactive,,inactive,inactive,inactive,inactive,inactive,inactive,,inactive,61.1 µM (active),inactive,,inactive,,,
CN(C)c1ccc(C(=O)c2ccc(N(C)C)cc2)cc1,inactive,inactive,inactive,,inactive and 48.6 µM (active),inactive,inactive,inactive,inactive and 24.3 µM (active),inactive,inactive,,inactive,inactive,,inactive,,,
Nc1ccc(Cl)c(Cl)c1,inactive,inactive,inactive,,,inactive,inactive,inactive,inactive,inactive,inactive,,inactive,inactive,,inactive,,inactive,
C=CCc1ccc2c(c1)OCO2,inactive,inactive,inactive,,inactive,inactive,inactive,inactive,inactive,,,inactive,inactive,inactive,,inactive,,inactive,
CC(C)N(C(=O)SCC(Cl)=C(Cl)Cl)C(C)C,inactive,inactive,inactive,,inactive,inactive,inactive,inactive,inactive,inactive,inactive,inactive,inactive,inactive,,inactive,,inactive,
Cc1ccc2c(c1N)C(=O)c1ccccc1C2=O,inactive,,inactive,inactive,7.61 µM (active) and 9.69 µM (active),inactive,,inactive,inactive,,inactive,27 µM (active),30.3 µM (active),inactive,6.04 µM (active) and inactive,inactive,,,
